Test results published in PubChem BioAssay AID1159580 (chemical genetic matrix, 2015).
“And” between values parts separate entries of the source, which are not always exact repeats. Equal values may be shown once. Among all 5,500 compounds or so, about 2,000 (36%) were called active. Inconclusive results (about 18%) are left out. No stated cut-off is given here; in the data, active means normalized growth mostly below about 0.91 (no sharp cut-off); inconclusive means no clear call, values can overlap the other calls; inactive means mostly above about 0.92. The list shows a part of the results.

Experiment: chemical genetic growth profiling, strain panel (AID 1159580);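 further: tested at 20 µM; growth read once vehicle control cultures reached saturation at 30 °C; 1 = growth at the plate median or of vehicle wells; lower values mean less growth of the strain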
Settings: S. cerevisiae deletion strains, growth OD

Measured: normalized growth

COC(=O)[C@@H]1OC(=O)[C@H]2O[C@@]23[C@@]1(C)CCC1[C@@]2(C)CCC(=O)C(C)(C)C2C[C@@H](OC(C)=O)[C@]13C (some centres not stated)
inactive: locus YAL021C, strain ccr4, hits give low values 1.04 | locus YAL026C, strain drs2, hits give low values 0.992 | locus YAL030W, strain snc1, hits give low values 0.989 | locus YBL061C, strain skt5, hits give low values 0.994 | locus YBR009C, strain hhf1, hits give low values 1.03 | locus YBR021W, strain FUR4, hits give low values 0.997 | locus YBR023C, strain chs3, hits give low values 1 | locus YBR171W, strain sec66, hits give low values 0.959 | locus YBR229C, strain ROT2, hits give low values 1.01 | locus YBR231C, strain swc5, hits give low values 0.974 | locus YBR279W, strain paf1, hits give low values 1.02 | locus YCL011C, strain gbp2, hits give low values 0.998 | locus YCL016C, strain dcc1, hits give low values 1.03 | locus YCL029C, strain bik1, hits give low values 0.997 | locus YCL069W, strain vba3, hits give low values 0.987 | locus YCR088W, strain abp1, hits give low values 0.972 | locus YDL005C, strain med2, hits give low values 0.969 | locus YDL035C, strain GPR1, hits give low values 0.998 | locus YDL040C, strain nat1, hits give low values 0.987 | locus YDL074C, strain BRE1, hits give low values 1.01 | locus YDL101C, strain DUN1, hits give low values 1.02 | locus YDL134C, strain PPH21, hits give low values 1.01 | locus YDL185W, strain tfp1, hits give low values 1.01 | locus YDL192W, strain arf1, hits give low values 0.988 | locus YDR001C, strain nth1, hits give low values 0.983 | locus YDR069C, strain doa4, hits give low values 0.953 | locus YDR101C, strain arx1, hits give low values 0.993 | locus YDR137W, strain rgp1, hits give low values 1 | locus YDR159W, strain sac3, hits give low values 0.92 | locus YDR162C, strain NBP2, hits give low values 0.999 | locus YDR195W, strain ref2 0.926 | locus YDR297W, strain sur2, hits give low values 1 | locus YDR318W, strain mcm21, hits give low values 1.01 | locus YDR334W, strain swr1, hits give low values 0.967 | locus YDR388W, hits give low values 1.01 | locus YDR392W, strain spt3, hits give low values 0.993 | locus YDR502C, strain sam2, hits give low values 1.02 | locus YEL003W, strain gim4, hits give low values 0.986 | locus YEL037C, strain rad23, hits give low values 0.974 | locus YEL061C, strain CIN8 (second series), hits give low values 0.975 | locus YEL061C, strain CIN8, hits give low values 1 | locus YER015W, strain faa2, hits give low values 0.98 | locus YER016W, strain bim1, hits give low values 0.98 | locus YER110C, hits give low values 1 | locus YER111C, strain swi4, hits give low values 0.984 | locus YER155C, strain BEM2 (second series), hits give low values 1.01 | locus YER155C, strain BEM2, hits give low values 1.01 | locus YER167W, strain BCK2, hits give low values 0.988 | locus YFR010W, strain ubp6, hits give low values 0.966 | locus YGL078C, strain dbp3, hits give low values 1.02 | locus YGL086W, strain mad1, hits give low values 1 | locus YGL167C, strain pmr1, hits give low values 0.993 | locus YGL173C, strain kem1, hits give low values 0.985 | locus YGL227W, strain vid30, hits give low values 0.986 | locus YGL240W, strain doc1, hits give low values 0.953 | locus YGL248W, strain PDE1, hits give low values 1.02 | locus YGL253W, strain hxk2, hits give low values 0.958 | locus YGR135W, strain pre9, hits give low values 1.06 | locus YGR252W, strain gcn5, hits give low values 1.05 | locus YHR013C, strain ard1, hits give low values 1 | locus YHR027C, strain rpn1, hits give low values 0.976 | locus YHR030C, strain SLT2, hits give low values 1 and 0.997 | locus YHR079C, strain IRE1 (second series), hits give low values 1.01 | locus YHR079C, strain IRE1, hits give low values 0.999 | locus YHR094C, strain hxt1, hits give low values 1.02 | locus YHR129C, strain ARP1, hits give low values 1.01 | locus YHR142W, strain chs7, hits give low values 0.976 | locus YHR200W, strain rpn10, hits give low values 1.02 | locus YIL066C, strain RNR3, hits give low values 0.984 | locus YIL073C, strain SPO22, hits give low values 0.998 | locus YIL125W, strain kgd1, hits give low values 1 | locus YIR030C, strain dcg1, hits give low values 0.998 | locus YJL092W, strain hpr5, hits give low values 0.971 | locus YJL095W, strain BCK1 (second series), hits give low values 0.964 | locus YJL095W, strain BCK1, hits give low values 1.03 and 0.994 | locus YJL115W, strain asf1, hits give low values 0.965 | locus YJL129C, strain trk1, hits give low values 0.939 | locus YJL134W, strain LCB3, hits give low values 0.994 | locus YJL154C, strain vps35, hits give low values 0.989 | locus YJL164C, strain tpk1, hits give low values 1.03 | locus YJL166W, strain qcr8, hits give low values 0.972 | locus YJL168C, strain set2, hits give low values 1.01 | locus YJL187C, strain SWE1 (second series), hits give low values 1.04 | locus YJR066W, strain TOR1, hits give low values 0.912 | locus YKL009W, strain mrt4, hits give low values 0.977 | locus YKL068W, hits give low values 0.998 | locus YKL085W, strain MDH1 (second series), hits give low values 0.998 | locus YKL085W, strain MDH1, hits give low values 0.998 | locus YKL160W, strain elf1, hits give low values 1.07 | locus YKL190W, strain CNB1, hits give low values 1 | locus YKR001C, strain vps1, hits give low values 0.994 | locus YKR026C, strain gcn3, hits give low values 0.966 | locus YKR091W, strain srl3, hits give low values 0.992 | locus YLL001W, strain dnm1, hits give low values 0.992 | locus YLL026W, hits give low values 0.981 | locus YLL041C, strain sdh2, hits give low values 0.98 | locus YLR027C, strain aat2, hits give low values 0.99 | locus YLR039C, strain RIC1, hits give low values 1.03 | locus YLR058C, strain SHM2, hits give low values 1.01 | locus YLR102C, strain apc9, hits give low values 1 | locus YLR113W, strain HOG1, hits give low values 1.01 | locus YLR221C, strain rsa3, hits give low values 0.987 | locus YLR258W, strain gsy2, hits give low values 1 | locus YLR262C, strain YPT6 (second series), hits give low values 1 | locus YLR268W, strain sec22, hits give low values 0.991 | locus YLR320W, strain mms22, hits give low values 0.995 | locus YLR342W, strain FKS1 (second series), hits give low values 1.04 | locus YLR342W, strain FKS1, hits give low values 0.992 | locus YLR357W, strain rsc2, hits give low values 0.967 | locus YLR370C, strain arc18, hits give low values 0.989 | locus YLR371W, strain rom2, hits give low values 0.997 | locus YLR384C, strain iki3, hits give low values 0.985 | locus YLR418C, strain cdc73, hits give low values 1.04 | locus YML016C, strain PPZ1, hits give low values 1 | locus YML032C, strain rad52, hits give low values 0.996 | locus YML120C, strain ndi1, hits give low values 1.01 | locus YML124C, strain tub3, hits give low values 1.01 | locus YMR058W, strain fet3, hits give low values 0.993 | locus YMR078C, strain ctf18, hits give low values 1.01 | locus YMR125W, strain sto1, hits give low values 0.983 | locus YMR129W, hits give low values 0.987 | locus YMR205C, strain PFK2, hits give low values 1.01 | locus YMR223W, strain ubp8, hits give low values 1.01 | locus YMR231W, strain pep5, hits give low values 0.981 | locus YMR307W, strain GAS1, hits give low values 0.917 | locus YNL067W, strain RPL9B, hits give low values 1.04 | locus YNL071W, strain lat1, hits give low values 0.976 | locus YNL153C, strain GIM3, hits give low values 1.03 | locus YNL183C, strain NPR1, hits give low values 0.929 | locus YNL209W, strain ssb2, hits give low values 0.982 | locus YNL233W, strain BNI4, hits give low values 1.02 | locus YNL248C, strain rpa49, hits give low values 0.907 | locus YNL250W, strain rad50, hits give low values 1.03 | locus YNL271C, strain bni1, hits give low values 1.01 | locus YNL298W, strain CLA4, hits give low values 0.993 | locus YNL307C, strain MCK1, hits give low values 1.02 | locus YNL322C, strain KRE1 (second series), hits give low values 0.959 | locus YNR049C, strain mso1, hits give low values 0.966 | locus YNR052C, strain pop2, hits give low values 1.03 | locus YOL006C, strain TOP1, hits give low values 1.02 | locus YOL012C, strain htz1 1.17 | locus YOL147C, strain pex11, hits give low values 0.998 | locus YOR001W, strain rrp6, hits give low values 0.909 | locus YOR061W, strain CKA2, hits give low values 0.987 | locus YOR069W, strain VPS5, hits give low values 0.999 | locus YOR070C, strain gyp1, hits give low values 1 | locus YOR080W, strain dia2, hits give low values 0.978 | locus YOR083W, strain WHI5, hits give low values 1.08 | locus YOR106W, strain vam3, hits give low values 1.03 | locus YOR136W, strain idh2, hits give low values 1.01 | locus YOR144C, strain elg1, hits give low values 1 | locus YOR184W, strain ser1, hits give low values 0.981 | locus YOR231W, strain MKK1, hits give low values 0.98 | locus YOR265W, strain rbl2, hits give low values 0.976 | locus YOR270C, strain vph1, hits give low values 1.02 | locus YOR290C, strain snf2, hits give low values 0.996 | locus YOR316C, strain cot1, hits give low values 1.01 | locus YPL051W, strain arl3, hits give low values 1.02 | locus YPL078C, strain atp4, hits give low values 1.04 | locus YPL106C, strain sse1, hits give low values 0.997 | locus YPL240C, strain hsp82, hits give low values 0.976 | locus YPL256C, strain CLN2, hits give low values 0.979 | locus YPR119W, strain clb2, hits give low values 1.01 | locus YPR141C, strain kar3, hits give low values 1.01 | locus YPR163C, strain tif3, hits give low values 1.01 | locus YPR167C, strain met16, hits give low values 1.02 | strain wtn01, hits give low values 0.998
